# For some of these results: Measured potencies and affinities stand elsewhere.
# Columns and labels:
# Set-up in all cases: scale not given: direction of the effect not stated beside the values
# [1] = target: Protein translocase subunit SecA (Escherichia coli (strain K12)) (UniProt P10408); assay: Assay to Identify E. coli SecA ATPase Inhibitors; assay type: functional; settings: 30 µM
# [2] = target: T1, Ubiquitin-activating enzyme e1, putative (Leishmania donovani (strain BPK282A1)) (UniProt E9BSI1); assay: Leishmania donovani Ubiquitin Activating Enzyme (LdE1); assay type: functional; settings: 30 µM
# T1 sequence (whole entry): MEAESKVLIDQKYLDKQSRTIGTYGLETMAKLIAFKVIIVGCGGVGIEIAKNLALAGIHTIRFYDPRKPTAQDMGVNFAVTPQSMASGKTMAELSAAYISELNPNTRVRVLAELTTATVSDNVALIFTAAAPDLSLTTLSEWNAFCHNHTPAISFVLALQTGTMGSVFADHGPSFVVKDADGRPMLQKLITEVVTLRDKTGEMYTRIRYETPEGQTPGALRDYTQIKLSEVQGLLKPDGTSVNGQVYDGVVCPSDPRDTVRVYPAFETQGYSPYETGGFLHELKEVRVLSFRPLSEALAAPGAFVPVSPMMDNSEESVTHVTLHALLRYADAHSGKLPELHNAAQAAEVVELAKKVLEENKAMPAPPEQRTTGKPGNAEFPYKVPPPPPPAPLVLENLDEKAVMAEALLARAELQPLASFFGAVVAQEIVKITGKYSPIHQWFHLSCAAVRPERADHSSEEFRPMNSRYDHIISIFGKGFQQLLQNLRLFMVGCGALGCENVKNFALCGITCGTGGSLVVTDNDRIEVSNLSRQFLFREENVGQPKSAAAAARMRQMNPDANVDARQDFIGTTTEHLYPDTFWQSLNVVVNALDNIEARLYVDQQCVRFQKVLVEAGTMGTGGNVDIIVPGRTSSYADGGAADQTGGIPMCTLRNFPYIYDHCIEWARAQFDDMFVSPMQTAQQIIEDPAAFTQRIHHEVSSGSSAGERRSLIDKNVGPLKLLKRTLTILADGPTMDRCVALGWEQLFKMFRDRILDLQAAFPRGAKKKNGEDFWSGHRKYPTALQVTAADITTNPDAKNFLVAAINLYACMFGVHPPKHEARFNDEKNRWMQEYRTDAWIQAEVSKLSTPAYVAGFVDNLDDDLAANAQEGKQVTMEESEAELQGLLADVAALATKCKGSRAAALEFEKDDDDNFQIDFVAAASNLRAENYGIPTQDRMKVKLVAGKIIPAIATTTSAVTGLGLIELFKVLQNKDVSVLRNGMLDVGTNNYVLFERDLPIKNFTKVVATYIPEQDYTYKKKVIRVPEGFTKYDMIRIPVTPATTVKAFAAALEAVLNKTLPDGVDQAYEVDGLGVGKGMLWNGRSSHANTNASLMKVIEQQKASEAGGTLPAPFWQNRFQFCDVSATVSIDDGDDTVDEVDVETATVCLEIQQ
# [3] = target: AMP-activated protein kinase, AMPK (Homo sapiens) (UniProt P54646+O43741+P54619+Q9UGJ0+Q9Y478+Q13131+Q9UGI9); assay: AMP-dependent Kinase enzyme assay. An in vitro enzyme assay that detects ADP turnover that is directly proportional to AMPK activity. This uses naive AMPK that is activated during the assay with MK-8722; assay type: functional; settings: 30 µM
# [4] = target: Sialic acid-binding Ig-like lectin 9 (Homo sapiens) (UniProt Q9Y336); assay: Hs-Siglec9 ALPHAscreen SOP 20170721; settings: 10 µM
# Sialic acid-binding Ig-like lectin 9 (Homo sapiens), sequence (Q9Y336 whole entry): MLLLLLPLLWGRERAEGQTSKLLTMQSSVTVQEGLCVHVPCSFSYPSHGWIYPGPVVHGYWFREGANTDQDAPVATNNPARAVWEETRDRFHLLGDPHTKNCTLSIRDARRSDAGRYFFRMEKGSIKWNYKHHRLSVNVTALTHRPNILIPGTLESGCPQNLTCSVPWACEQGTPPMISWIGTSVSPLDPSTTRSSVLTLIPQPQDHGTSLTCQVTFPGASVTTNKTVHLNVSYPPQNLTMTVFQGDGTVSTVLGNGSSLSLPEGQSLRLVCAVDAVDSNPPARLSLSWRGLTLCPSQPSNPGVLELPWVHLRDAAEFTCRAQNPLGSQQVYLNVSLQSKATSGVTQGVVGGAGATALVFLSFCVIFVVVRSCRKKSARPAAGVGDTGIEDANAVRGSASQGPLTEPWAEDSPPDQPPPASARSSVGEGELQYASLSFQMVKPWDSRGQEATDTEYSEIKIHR
# Trypanosoma cruzi = assay: Trypanosoma cruzi phosphomannomutase and mannose-1-phosphate guanylyltransferase assay; assay type: functional; settings: 10 µM
# [5] = target: T2, Arginase-2, mitochondrial (Homo sapiens) (UniProt P78540); assay: in vitro enzyme assay to detect the production of urea directly proportional to the activity of Arginase II; assay type: functional; settings: 33.3 µM; note: in the data most compounds retested in dose-response had high values
# T2 sequence (whole entry): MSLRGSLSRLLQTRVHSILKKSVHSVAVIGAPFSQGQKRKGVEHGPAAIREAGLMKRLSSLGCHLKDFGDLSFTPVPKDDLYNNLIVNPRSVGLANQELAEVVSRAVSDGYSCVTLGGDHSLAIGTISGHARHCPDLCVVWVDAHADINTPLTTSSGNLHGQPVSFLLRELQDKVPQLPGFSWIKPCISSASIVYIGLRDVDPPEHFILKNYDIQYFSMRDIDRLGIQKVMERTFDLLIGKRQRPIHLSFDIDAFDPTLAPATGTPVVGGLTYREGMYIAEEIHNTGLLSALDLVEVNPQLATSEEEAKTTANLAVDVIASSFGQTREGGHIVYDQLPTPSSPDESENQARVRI
# [6] = target: T3, Proteasome subunit beta (Trypanosoma cruzi) (UniProt O96673); assay: Trypanosoma cruzi proteasome chymotrypsin-like activity (TcProtChymo) assay.; note: in the data most compounds retested in dose-response had high values; assay type: functional; settings: 9.37 µM
# T3 sequence (whole entry): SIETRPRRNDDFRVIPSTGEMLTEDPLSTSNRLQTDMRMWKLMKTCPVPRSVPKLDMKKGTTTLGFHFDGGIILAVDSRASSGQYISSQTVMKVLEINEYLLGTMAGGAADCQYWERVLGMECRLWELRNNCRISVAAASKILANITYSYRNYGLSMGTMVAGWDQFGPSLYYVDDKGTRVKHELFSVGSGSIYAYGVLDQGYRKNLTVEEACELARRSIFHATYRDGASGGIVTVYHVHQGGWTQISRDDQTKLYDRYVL
# Homo sapiens = species: Homo sapiens; assay: To identify inhibition of the IFN signalling (Jak-Stat) pathway via expression of an eGFP reporter gene under the control of an IFN-stimulated response element (ISRE) containing MxA promoter.; assay type: functional; settings: 30 µM
# [7] = target: T4, Tyrosyl-tRNA synthetase, putative (Trypanosoma cruzi (strain CL Brener)) (UniProt Q4DSP6); assay: Trypanosoma cruzi tyrosyl tRNA synthetase (TcYRS) _High Tyrosine SOP; assay type: functional; settings: 30 µM; note: in the data most compounds retested in dose-response had high values
# T4 sequence (whole entry): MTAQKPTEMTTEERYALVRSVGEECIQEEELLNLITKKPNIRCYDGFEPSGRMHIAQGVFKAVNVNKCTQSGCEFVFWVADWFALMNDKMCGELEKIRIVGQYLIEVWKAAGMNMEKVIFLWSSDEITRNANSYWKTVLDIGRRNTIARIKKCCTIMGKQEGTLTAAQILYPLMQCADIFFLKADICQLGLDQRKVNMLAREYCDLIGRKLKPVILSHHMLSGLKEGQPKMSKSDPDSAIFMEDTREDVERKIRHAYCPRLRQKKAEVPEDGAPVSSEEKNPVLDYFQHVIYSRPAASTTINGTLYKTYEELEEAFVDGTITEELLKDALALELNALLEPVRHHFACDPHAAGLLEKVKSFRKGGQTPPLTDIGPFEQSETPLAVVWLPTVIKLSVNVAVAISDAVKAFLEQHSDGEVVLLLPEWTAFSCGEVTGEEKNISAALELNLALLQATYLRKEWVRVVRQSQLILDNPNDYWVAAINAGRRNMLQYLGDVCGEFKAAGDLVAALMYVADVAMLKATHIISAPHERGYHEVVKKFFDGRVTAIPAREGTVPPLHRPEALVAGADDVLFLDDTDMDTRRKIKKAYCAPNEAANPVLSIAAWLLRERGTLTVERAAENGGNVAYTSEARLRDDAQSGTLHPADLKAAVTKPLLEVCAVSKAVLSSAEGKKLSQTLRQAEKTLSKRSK
# [8] = target: T4, Tyrosyl-tRNA synthetase, putative (Trypanosoma cruzi (strain CL Brener)); assay: Trypanosoma cruzi tyrosyl tRNA synthetase (TcYRS) SOP; assay type: functional; settings: 30 µM
# [9] = target: Chromo domain-containing protein 1 (Saccharomyces cerevisiae (strain ATCC 204508 / S288c) (Baker's yeast)) (UniProt P32657); assay: ScCHD-1 Enzyme Inhibition Assay; assay type: functional; settings: 30 µM; note: in the data most compounds retested in dose-response had high values
# Chromo domain-containing protein 1 (Saccharomyces cerevisiae (strain ATCC 204508 / S288c) (Baker's yeast)), sequence (P32657 whole entry, the tested form may be a part): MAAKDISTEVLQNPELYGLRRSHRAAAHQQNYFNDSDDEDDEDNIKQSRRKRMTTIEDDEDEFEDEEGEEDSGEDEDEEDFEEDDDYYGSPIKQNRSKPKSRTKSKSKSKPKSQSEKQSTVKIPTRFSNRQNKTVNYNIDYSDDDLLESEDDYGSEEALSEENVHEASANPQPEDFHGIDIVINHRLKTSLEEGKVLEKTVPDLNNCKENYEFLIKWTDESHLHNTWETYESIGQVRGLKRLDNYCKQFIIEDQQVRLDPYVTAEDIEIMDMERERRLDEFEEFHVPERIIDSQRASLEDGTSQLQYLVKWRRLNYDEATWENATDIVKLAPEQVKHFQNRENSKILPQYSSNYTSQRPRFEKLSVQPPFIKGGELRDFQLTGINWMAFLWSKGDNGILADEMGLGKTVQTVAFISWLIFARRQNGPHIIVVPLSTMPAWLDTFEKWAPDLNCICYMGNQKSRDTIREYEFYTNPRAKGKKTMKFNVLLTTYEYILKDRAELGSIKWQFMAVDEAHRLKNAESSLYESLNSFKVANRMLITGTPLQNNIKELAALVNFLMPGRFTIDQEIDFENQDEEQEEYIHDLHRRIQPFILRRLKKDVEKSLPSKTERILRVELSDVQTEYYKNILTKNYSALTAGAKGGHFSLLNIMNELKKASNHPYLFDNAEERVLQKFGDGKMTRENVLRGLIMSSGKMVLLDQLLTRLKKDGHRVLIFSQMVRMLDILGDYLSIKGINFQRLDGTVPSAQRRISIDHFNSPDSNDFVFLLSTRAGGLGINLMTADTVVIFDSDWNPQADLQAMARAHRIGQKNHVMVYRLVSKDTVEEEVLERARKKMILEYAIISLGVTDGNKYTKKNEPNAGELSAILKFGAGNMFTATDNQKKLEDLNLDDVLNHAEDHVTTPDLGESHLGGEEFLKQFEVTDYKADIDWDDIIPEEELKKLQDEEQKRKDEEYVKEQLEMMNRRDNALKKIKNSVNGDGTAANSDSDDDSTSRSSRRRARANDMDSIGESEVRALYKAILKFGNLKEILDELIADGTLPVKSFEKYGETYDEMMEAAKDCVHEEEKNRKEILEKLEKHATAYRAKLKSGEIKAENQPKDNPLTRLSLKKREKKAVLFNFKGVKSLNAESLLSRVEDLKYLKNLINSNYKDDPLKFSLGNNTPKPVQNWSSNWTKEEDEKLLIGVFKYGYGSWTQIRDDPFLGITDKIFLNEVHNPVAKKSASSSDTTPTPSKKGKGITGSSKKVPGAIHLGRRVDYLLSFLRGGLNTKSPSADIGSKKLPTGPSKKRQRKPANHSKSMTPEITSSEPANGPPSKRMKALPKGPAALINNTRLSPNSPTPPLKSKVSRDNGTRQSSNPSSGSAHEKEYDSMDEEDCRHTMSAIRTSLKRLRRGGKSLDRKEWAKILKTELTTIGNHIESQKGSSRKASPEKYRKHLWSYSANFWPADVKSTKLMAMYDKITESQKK
# Protein translocase subunit SecA (Escherichia coli (strain K12)), sequence (P10408 whole entry): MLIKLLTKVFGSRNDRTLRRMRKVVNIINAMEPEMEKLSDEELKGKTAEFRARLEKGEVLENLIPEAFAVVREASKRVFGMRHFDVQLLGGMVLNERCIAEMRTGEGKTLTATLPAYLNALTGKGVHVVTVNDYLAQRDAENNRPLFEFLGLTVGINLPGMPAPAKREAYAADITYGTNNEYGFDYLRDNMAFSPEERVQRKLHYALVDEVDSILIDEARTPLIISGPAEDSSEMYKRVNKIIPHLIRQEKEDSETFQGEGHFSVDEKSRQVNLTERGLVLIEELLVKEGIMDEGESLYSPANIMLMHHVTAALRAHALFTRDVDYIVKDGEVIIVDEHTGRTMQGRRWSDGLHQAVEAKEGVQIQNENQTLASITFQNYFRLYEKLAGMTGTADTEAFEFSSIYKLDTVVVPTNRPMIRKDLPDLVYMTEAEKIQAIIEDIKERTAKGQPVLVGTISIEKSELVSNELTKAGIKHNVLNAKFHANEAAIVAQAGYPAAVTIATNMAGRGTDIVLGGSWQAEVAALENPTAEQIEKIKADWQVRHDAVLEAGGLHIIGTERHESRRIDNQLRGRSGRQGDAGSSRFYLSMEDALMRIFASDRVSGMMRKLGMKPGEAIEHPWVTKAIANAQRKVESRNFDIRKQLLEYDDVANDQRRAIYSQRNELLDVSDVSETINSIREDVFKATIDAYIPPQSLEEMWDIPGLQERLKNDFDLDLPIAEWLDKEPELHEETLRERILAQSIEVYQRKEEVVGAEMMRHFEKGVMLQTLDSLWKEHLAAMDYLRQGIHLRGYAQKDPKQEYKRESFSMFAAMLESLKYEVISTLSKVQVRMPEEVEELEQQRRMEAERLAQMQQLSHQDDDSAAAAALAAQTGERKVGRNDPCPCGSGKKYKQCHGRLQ
Compound,Percent Effect [1],Percent Effect [2],Percent Effect [3],Percent Effect [4],Percent Effect (Trypanosoma cruzi),Percent Effect [5],Percent Effect [6],Percent Effect (Homo sapiens),Percent Effect [7],Percent Effect [8],Percent Effect [9]
O=C1CC(c2ccc(F)c(F)c2)c2snc(C(=O)O)c2N1 (stereo not drawn),-0.493%,-6.67%,4.23%,3.7%,-2.36%,0.176%,2.77%,-4.84%,2.12%,-5.13%,-4.62%
Cc1noc([C@@H]2C[C@H]3OCC[C@H]3N(S(=O)(=O)c3cccnc3)C2)n1,-2.85%,11%,-6.86%,6.79%,5.75%,-5.19%,4.02%,-3.51%,3.12%,11.1%,-6.9%
Cc1cnn(C2CCCN(C(=O)CCCNc3ncccn3)C2)c1 (stereo not drawn),0.326%,21.6%,-4.82%,-6.78%,-4.62%,0%,10.3%,6.71%,-13.3%,16.1%,-4.22%
CNC(=O)[C@@]12CCO[C@@H]1CCN(S(=O)(=O)c1cccc(C)c1)C2,-2.33%,10.8%,2.22%,0.794%,3.23%,7.96%,9.96%,11.1%,1.08%,12.8%,-1.83%
O=C(NCCc1ccsc1)Nc1cccnc1N1CCCC1,-3.39%,26.3%,-28.7%,0.502%,3.64%,-2.88%,11.2%,-10.3%,8.37%,35.8%,-9.48%
CCCn1nc2c(cc1=O)CN(CCCS(N)(=O)=O)CC2,-1.13%,0%,-142%,6.58%,-3.3%,6.01%,12.1%,-3.47%,-1.48%,-8.64%,-2.91%
CCOc1ncccc1CNC(=O)N1CCCC1c1cc(C)no1 (stereo not drawn),-3.76%,8%,-5.83%,0.983%,-1.66%,0.521%,12%,14.2%,8.2%,16.1%,-6.86%
Cc1nc(C)n(CC2CCCCN2CC(=O)Nc2ccncc2)n1 (stereo not drawn),1.21%,23.4%,-4.4%,-2.19%,-9.74%,3.56%,8.11%,27.5%,5.83%,-2.44%,-9.59%

# Source: ChEMBL document CHEMBL3988442, “University of Dundee, Small-Polar-MMV Screening Library” (2021)
